Screening data (PubChem BioAssay)
PostGolgi_yeast – growth inhibition of a yeast mutant, post-Golgi transport screen; post-Golgi transport phenotypic cell assay; AID 739; actives 0.9% (n = 98,000); inhibition, % at 10 µM;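 further: yeast cells grown in 1536-well plates; yeast grown about 18 h at 30C before absorbance read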
CYP2C9_activ – CYP2C9 (human) activation | recombinant CYP2C9, luciferin-H conversion, luminescence; stronger effect = higher value; factor 1 = untreated enzyme, 0 = blocked | activation factor at 5 µM | actives 1.4% (n = 96,000);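 active means activation factor of 2 or more for CYP2C9 at a 5 µM dose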;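 further: 0 = sulfaphenazole-blocked wells and 1 = vehicle-only wells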
CYP2C19_activ – increases human CYP2C19 enzyme activity | recombinant CYP2C19, luciferin-H EGE luminescence; stronger effect = higher value; 0 = fully inhibited enzyme, 1 = untreated enzyme | activation factor at 5 µM | 96,000 tested, under 10 active;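 active means activation factor of at least 2 at 5 µM in the primary screen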;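 further: 0 = wells with 2.5 mM tranylcypromine and 1 = vehicle-only wells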
CYP2C19_inhib – inhibitors of human CYP2C19; P33261; CYP2C19 Supersomes, luciferin-H EGE luminescence, 30 min; inhibition, % at 5 µM; actives 21% (n = 96,000);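 active means CYP2C19 inhibition above a set limit at 5 µM in the primary screen, cut at about 50% in these data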;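 further: plate controls were negative control wells for no effect and 2.5 mM tranylcypromine positive control for full effect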
PostGolgi_ctrl – growth of the yeast control strain, post-Golgi counter-screen. inhibition, % at 10 µM. actives 5% (n = 98,000). efflux-deficient yeast background strain, growth absorbance A615, 16 h
CYP2C9_inhib – blocks human cytochrome P450 2C9. P11712. CYP2C9 Supersomes, luciferin-H conversion, luminescence. inhibition, % at 5 µM. actives 20% (n = 96,000);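 active means blocking of liver enzyme CYP2C9 beyond about 50% at 5 µM, limit read from the data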
Starred values were filed as active, the others as inactive. These entries were drawn from the full list. Unless noted, no stated cut-off is given here; in the data, active means inhibition above about 30%; inactive means the rest.

SMILES PostGolgi_yeast CYP2C9_activ CYP2C19_activ CYP2C19_inhib PostGolgi_ctrl CYP2C9_inhib
COc1ccccc1C(=O)Nn1cnc2ccccc2c1=O -4.0 0.8 0.9 13.2 -3.8 17.0
Cc1[nH]c2ccc(F)cc2c(=O)c1SC(F)(F)C(F)F -19.6 1 0.8 23.2 3.5 -2.7
O=C(CN1C(=O)CSc2ccccc21)Nc1ccc2c(c1)OCCO2 1.7 2.2* 0.7 29.6 0.1 -118.5
CCC(=O)N(Cc1ccc(C)cc1)Cc1cc2cc3c(cc2[nH]c1=O)OCO3 16.7 0.7 0.9 8.7 -1.6 31.1
CCOC(=O)N1CCN(C(=O)C(c2ccccc2)c2ccccc2)CC1 6.3 0.5 0.6 40.1 6.1 49.0
O=c1cc(NC2CCCCC2)c2ccccc2o1 -1.6 0.5 0.4 60.2* 9.3 52.8*
CCc1nnc(NC(=O)CSc2nnc(-c3c[nH]c4ccccc34)n2C)s1 2.7 0.5 0.9 13.5 14.6 47.4
Cc1ccc2c(c1)N(C(=O)CSc1nncn1C)C(C)(C)c1ssc(=S)c1-2 18.3 0.5 0.3 66.9* 0.9 48.3
O=C(NCc1ccco1)c1cc(-c2cccs2)on1 1.9 1.7 0.8 16.0 -3.2 -66.6
C=C(c1cccc2ccccc12)P(=O)(O)O 17.8 1.1 1.2 -16.8 3.5 -10.0
O=C1c2ccccc2C(=O)N1CSc1ncccn1 -1.6 1.7 0.4 60.6* -3.0 -65.2
